This is a sample that favours compounds with a hit; in the whole collection about 1.6% have one here.
RXFP1 agonist = RXFP1 (human) receptor agonism | Potency, µM (titrated, usually from 57.5 µM), usual class: activators | Q9HBX9 | AID 2676 | 0.3% of 370,000 active | HEK293T-RXFP1 cAMP TR-FRET, 30 min; response scale: percent of porcine relaxin response, buffer zero; active means well fitted activation curve with a large enough effect; inconclusive means small, poorly fitted or top-dose-only effect; further: nearly all actives have a fitted effect of over 60% in size
Target sequence (Q9HBX9 whole entry, looked up): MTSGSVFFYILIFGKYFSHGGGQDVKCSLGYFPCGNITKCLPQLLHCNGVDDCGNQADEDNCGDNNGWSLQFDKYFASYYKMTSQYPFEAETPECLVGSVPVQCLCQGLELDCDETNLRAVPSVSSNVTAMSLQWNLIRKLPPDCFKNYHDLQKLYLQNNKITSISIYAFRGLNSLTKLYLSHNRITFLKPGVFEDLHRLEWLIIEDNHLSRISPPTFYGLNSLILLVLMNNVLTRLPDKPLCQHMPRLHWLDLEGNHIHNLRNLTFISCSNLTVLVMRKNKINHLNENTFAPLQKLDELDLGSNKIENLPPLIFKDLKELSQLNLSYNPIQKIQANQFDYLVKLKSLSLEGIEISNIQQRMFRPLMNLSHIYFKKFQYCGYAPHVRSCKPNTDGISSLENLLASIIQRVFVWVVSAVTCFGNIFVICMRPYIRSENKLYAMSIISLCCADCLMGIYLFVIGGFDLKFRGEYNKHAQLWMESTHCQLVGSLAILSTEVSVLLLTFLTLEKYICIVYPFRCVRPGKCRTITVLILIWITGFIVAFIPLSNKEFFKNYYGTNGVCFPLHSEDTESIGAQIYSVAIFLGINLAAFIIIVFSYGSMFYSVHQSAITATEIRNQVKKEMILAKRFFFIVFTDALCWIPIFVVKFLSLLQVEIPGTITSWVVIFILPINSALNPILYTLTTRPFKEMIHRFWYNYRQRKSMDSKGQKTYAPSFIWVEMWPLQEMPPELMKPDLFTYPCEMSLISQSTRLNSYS
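cAMP rise read by TR-FRET after 30 min, 37C compound exposure (up to 58 uM) in RXFP1-transfected HEK293 cells with Ro 20174 present. EC50 from Hill-equation fits, with 29 nM porcine relaxin as 100% and buffer as basal.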
gsp antagonist = gsp mutant antagonism; gsp-mutant cells, cAMP HTRF, 30 min; Potency, µM (highest dose often 76.9 µM), actives largely listed as inhibitors; 0.4% of 340,000 active; calls by dose curve; cell line not stated here;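 further: intracellular cAMP measured with PDE inhibitor Ro 20-1724 present during compound exposure; nearly all actives have a fitted effect of over 65% in size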
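HTRF cAMP read-out (cAMP-d2 plus anti-cAMP antibody-K in lysis buffer, 30 min RT). Before lysis, cells are exposed to compounds with […] for 30 min at 37C in DPBS containing Ca/Mg, BSA and Tween 20.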
Coupling enz = counter-screen for Giardia aldolase inhibitors: coupling enzyme system; coupling enzyme system counterscreen, AmpLite Red fluorescence; activity change, negative = inhibition, % at 58.2 µM, hits read low; 0.67% of 290,000 active; AID 2472; in the data active means activity change below about -30%
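First, compound is pin-transferred into glyceraldehyde-3-phosphate coupling-enzyme reagent at 57.5 uM final and held 10 min at RT. Next, substrate, coupling system and AmpLite Red are added. After 20 min RT, fluorescence (525/598 nm) is read.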
RXFP1 antagonist = RXFP1 (human) relaxin receptor antagonism; 0.59% of 350,000 active; HEK293-RXFP1, relaxin-stimulated cAMP HTRF, 30 min; stronger effect = lower value; activity change, negative = inhibition, % at 57.5 µM; Q9HBX9; AID 1259400;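 active means activity change of -60% or lower, but not beyond a set lower limit; inconclusive means change between -60% and -40%, or beyond the set limit; inactive means change above -40%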
gsp ag = agonists of gsp mutant (McCune-Albright syndrome) | 0.13% of 340,000 active | Potency, µM (top dose mostly 76.9 µM), actives largely listed as activators | AID 624287 | gsp mutant cells, cAMP HTRF, 30 min; active means well fitted activation curve with a large enough effect; inconclusive means small, poorly fitted or top-dose-only effect, or another doubt; inactive means no such curve, though single readings can be large or run the other way; cell line not stated here;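 further: phosphodiesterase inhibitor Ro 20-1724 added with compounds to block cAMP breakdown; nearly all actives have a fitted effect of over 60% in size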
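Cells stably selected in G418 were plated at 2000/well, grown 16-24 hr, then given compounds in DMSO with the PDE inhibitor […] (300 uM solution added) for 30 min at 37C; cAMP was read by HTRF.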
Giardia kill = Giardia lamblia killing. Giardia lamblia trophozoite viability. activity change, % at 7.66 µM, hits read low. 0.15% of 340,000 active. AID 540267; in the data active means activity change below about -80%; inconclusive means between about -30% and that limit;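 further: parasites exposed to compound for two days anaerobically before the ATP read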
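Trophozoite viability was measured as ATP-dependent luminescence, read 15-30 min after reagent addition. Before that, parasites at 100 cells/well were exposed to compounds for 48 h, anaerobically, at 37 deg C.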
Hits are given with their value; n = inactive; u = inconclusive; x = no result shown; [ ] = another dose, or the depositor's remark.

SMILES	RXFP1 agonist	gsp antagonist	Coupling enz	RXFP1 antagonist	gsp ag	Giardia kill
CCCNC(=O)Cn1c(SCc2ccccc2C)nc2ccncc21	x	x	x	x	x	n
COc1cc(OC)nc(O[C@H](C(=O)O)C(OC)(c2ccccc2)c2ccccc2)n1	x	x	x	n	x	x
CC(C)=NNc1nc2c(c(=O)[nH]c(=O)n2C)n1CCc1ccccc1	n	n	n	-70	n	n
COc1ccc(CC(=O)NNC(=O)c2cnccn2)cc1	n	n	n	n	n	n
CCCC1=Nc2cc(C(=O)NC3CCCCC3)ccc2Sc2ccc(C)cc21	n	x	x	n	x	x
COC(=O)c1ccc(-c2nc(O)c(C)s2)cc1	n	n	n	n	u	n
COc1ccc2nc(SCc3ncc(C)c(OC)c3C)[nH]c2c1	x	x	x	n	x	x
O=C1c2sccc2-c2cccc3cccc1c23	x	x	x	n	n	x
COc1ccc(CCn2c3c(c(=O)[nH]c2=S)CN(CC(C)C)CN3)cc1OC	x	x	x	x	x	n
CCOc1cnn(Cc2ccccc2)c(=O)c1SCc1ccccc1	n	n	n	n	n[15.4 µM]	n
Cc1ccc(F)cc1NC(=O)COC(=O)c1ccc(S(C)(=O)=O)c([N+](=O)[O-])c1	x	x	x	x	x	n
CC(CNC(=O)CCCn1c(=O)c2cccn2c2ccccc21)c1ccccc1 (stereo not given)	n	x	x	-78	x	x
Cc1cc(C)cc(OCC(=O)N(Cc2cccs2)c2ccc(Cl)cc2)c1	n	x	x	x	x	x
CCCn1c(O)c(CN2CCCCC2)c(C)c(C#N)c1=O	n	n	-40	n	n	n
O=S(=O)(O)c1ccc2c(c1)-c1nc-2nc2[nH]c(nc3nc(nc4[nH]c(n1)c1ccc(S(=O)(=O)O)cc41)-c1ccc(S(=O)(=O)O)cc1-3)c1ccc(S(=O)(=O)O)cc21	x	x	n	x	x	x
C=CCC(C)(O)C#Cc1ccccc1 (stereo not given)	x	x	n	x	x	x
COC(=O)c1nn(-c2ccc(OC)cc2)c(=O)cc1NN	n	n	-42.6	n	n[15.4 µM]	n
Cc1onc(-c2ccccc2)c1C(=O)Nc1ncc([N+](=O)[O-])s1	n	u	n	n	n	-94
CC(=O)NC(c1ccc2ccccc2c1)c1ccc2cccnc2c1O (stereo not given)	n	n	n	-70	n	n
CCCOc1cccc(-c2cc(C(=O)NNC(=S)NCC)c3ccccc3n2)c1	n	35µM	n	n	n	u
CCOc1ccc(NC(=O)CN(C)S(=O)(=O)c2ccc3c(c2)CCC(=O)N3)cc1	n	n	n	n	u	n
CCOc1ccc(-c2nonc2NC(=O)c2oc3cc(Br)ccc3c2C)cc1	n	x	x	n	x	x
O=C(Nc1ccc(C(=O)Oc2ccccc2)c(O)c1)c1ccco1	n	35µM	n	n	n	n
CCOc1cc(-c2ccc(OC(=O)c3ccc(Cl)cc3)c(OC)c2)cc(=O)c2c(C)oc(C)c12	n	x	x	-63	x	x
Cc1ccc(CN(Cc2ccco2)C(=O)COc2cc(C)c(Cl)c(C)c2)cc1	n	x	x	x	x	x
SMILES	RXFP1 agonist	gsp antagonist	Coupling enz	RXFP1 antagonist	gsp ag	Giardia kill
CCCC(=O)NC(c1ccco1)c1cc(Cl)c2cccnc2c1O (stereo not given)	n	n	n	-66	n	n
O=C1C(Br)=Cc2cccc3cccc1c23	n	u	n	-68.8	n[15.4 µM]	n
O=C(CN1CCCCCCC1)N/N=C/c1ccc([N+](=O)[O-])o1	n	n	n	n	u	u
Cc1cnc([N+](=O)[O-])n1CCOC(=O)NC(=O)c1ccc(C(F)(F)F)cc1	n	n	n	n	n[15.4 µM]	-91
N#CC(C#N)=C1C=CC=CN1/C(=C\c1ccco1)C(=O)c1ccccc1	n	n	n	-103.9	u	n
CC(=O)Nc1ccc(NC(=O)CN(C)S(=O)(=O)c2ccc3c(c2)CCC(=O)N3)cc1	n	n	x	-85.8	n	n
CN(C)c1ccc(/C=C/c2ccc3ccccc3[n+]2C)cc1	n	u	n	-91.9	n	n
Cc1ccc(NC(=O)Nc2cccc([N+](=O)[O-])c2)cc1F	n	u	n	n	n[15.4 µM]	n
Cc1cccc(CCN(C(=O)c2csnn2)C(C(=O)NC2CCCC2)c2ccco2)c1 (stereo not given)	n	n	n	-73	n	n
Fc1ccc(CNC(=S)Nc2cccc(C(F)(F)F)c2)cc1	n	n	n	n	n	n
CCOC(=O)C1=C(N)OC2=C(C(=O)CC(C)(C)C2)C1c1ccc(C)s1 (stereo not given)	n	n	n	-62	n[15.4 µM]	n
CCCc1nn2c(=O)cc(COC(=O)c3cccc(NC(=O)c4ccc(OCC)cc4)c3)nc2s1	n	x	x	n	x	x
COc1cc(NCCCCCCCN)c2ncccc2c1	n	n	-37	n	n	n
CN(CC(=O)NCC1CCCCC1)S(=O)(=O)c1ccc(Cl)cc1	n	n	n	n	n[15.4 µM]	n
O=C(Nc1scc(-c2ccc(Br)cc2)c1C(=O)O)c1ccccc1F	x	n	x	n	n[15.4 µM]	n
CCCOc1ccc(/C=N/Nc2ccc(C(=O)O)cc2)c(OCCC)c1	n	10µM	n	u	n[15.4 µM]	n
CCOC(=O)Cn1c(=O)oc2cc(S(=O)(=O)N3CCN(c4ccccc4OC)CC3)ccc21	n	x	x	-64.7	x	x
COC(=O)c1c(NS(=O)(=O)c2cccs2)sc2c1CCCC2	n	22µM	n	n	n	n

High-throughput results as filed in PubChem.
